Experimental data reported in ChEMBL document CHEMBL4513145, “CO-ADD screening of Biotechnology Research Centre (C.R.B.t) (Algeria) compounds”.
Several values for one entry are separate records, joined by “and”; a condition that tells them apart may be missing. Equal entries are not always repeated. Results with a measured potency or affinity are listed apart.

Assays:
Klebsiella pneumoniae = conditions: Concentration 32 ug.mL-1, ASSAY_TEST Inhibition of Bacterial Growth, detection method Absorption (OD600), MEDIA CAMHB, plate type 384well, NBS, CORNING #3640, time 18 hr
Candida albicans = conditions: 32 ug/mL
Cryptococcus neoformans = conditions: Concentration 32 ug.mL-1, ASSAY_TEST Inhibition of Fungal Growth, detection method Resazurin, Absorption (OD600-OD570), plate type 384well, NBS, CORNING #3640

| Compound | Inhibition (Klebsiella pneumoniae) [%] | Inhibition (Candida albicans) | Inhibition (Cryptococcus neoformans) [%] | Inhibition (Klebsiella pneumoniae; 32 ug/mL) | Inhibition (Cryptococcus neoformans; 32 ug/mL) |
| --- | --- | --- | --- | --- | --- |
| CC1C(O)N(C(=O)OC(C)(C)C)N(S(=O)(=O)c2ccc([N+](=O)[O-])cc2)C1C (stereo not given) | 8.57 | 3.18% | -8.51 | – | – |
| Cc1ccc(S(=O)(=O)N2CC(C)C(=O)N2S(=O)(=O)c2ccc(C)cc2)cc1 (stereo not given) | – | 7.75% and 4.44% | – | 2.85% and 1.74% | -9.56% and 1.92% |
| CCCCCCCC1CN(S(=O)(=O)c2ccc(C)cc2)N(C(=O)OC(C)(C)C)C1O (stereo not given) | -2.15 | 2.88% | -7.05 | – | – |
| O=C(OCc1ccccc1)N1OC(O)C2CCCCC21 (stereo not given) | 8.05 | 6.56% | -9.13 | – | – |
| CC(C)(C)OC(=O)N1C(=O)C(Cc2ccccc2)CN1S(=O)(=O)c1ccc([N+](=O)[O-])cc1 (stereo not given) | – | – | – | 6.28% and 7.63% and -5.45% | -5.52% and -6.93% and -6.97% |
| CC1CN(S(=O)(=O)c2ccc([N+](=O)[O-])cc2)N(C(=O)OC(C)(C)C)C1O (stereo not given) | -4.4 | 0.59% | -8.44 | – | – |
| CC(C)(C)OC(=O)N1C(O)C2CCCC2N1S(=O)(=O)c1ccc([N+](=O)[O-])cc1 (stereo not given) | -0.3 | 1.02% | -8.39 | – | – |
| CCCCCCCC1CN(S(=O)(=O)c2ccc(C)cc2)N(C(=O)OC(C)(C)C)C1=O (stereo not given) | 0.4 | 1.48% | -13.28 | – | – |
| CC(C)(C)OC(=O)N1C(O)C(Cc2ccccc2)CN1S(=O)(=O)c1ccc([N+](=O)[O-])cc1 (stereo not given) | – | – | – | 9.89% and 6.63% and 13.09% | -4.16% and -1.5% and -1.29% |
